Test results as given in PubChem BioAssay (NCATS).
Values without a mark were called inactive. Results filed as inconclusive are left out. A call without a number means that no potency is given here. Activity calls are given as the source filed them. Calls follow the shape of the dose curve; as a rule, active = well fitted curve in the direction sought with a large enough effect; inconclusive = small, poorly fitted or top-dose-only effect, or another doubt; inactive = no such curve, though single readings can be large; an effect the other way counts as inactive or inconclusive.

Key:
[1] = tested on: Zika virus NS2B-NS3 protease (unlinked); assay: Optimization of GU AMC qHTS for Zika virus inhibitors: Unlinked NS2B-NS3 protease assay (AID 1347151); also: nearly all actives have a fitted effect of over 80% in size; also: potency is read from the fitted curve at half-maximal effect
Outline: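 Noncovalent NS2B hydrophilic domain–NS3 protease complex (25 nM final) in 10 mM Tris-HCl pH 8.0, 0.01% Tween 20; AMC substrate, room temperature 15 min (~20% conversion); fluorescence change normalized, 4-parameter Hill fit.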

[2] = tested on: Zika virus NS2B-NS3 protease; assay: Primary screen GU AMC qHTS for Zika virus inhibitors (AID 1347154); also: nearly all actives have a fitted effect of over 70% in size
Outline: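 Unlinked Zika NS2B hydrophilic domain–NS3 protease complex at 25 nM in 10 mM Tris-HCl pH 8.0, 0.01% Tween 20, with an AMC peptide substrate. Fluorescence change (340/450 nm) over 15 min at room temperature, normalized to controls, fitted to 4-parameter Hill.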

[3] = biological target: Lysine-specific demethylase 5B (Homo sapiens) (UniProt Q9UGL1); assay: Optimization screen for KDM5B Histone Demethylases FDH coupled qHTS against the LOPAC library (AID 1347166)
Sequence of Lysine-specific demethylase 5B (Homo sapiens) (Q9UGL1 whole entry, looked up): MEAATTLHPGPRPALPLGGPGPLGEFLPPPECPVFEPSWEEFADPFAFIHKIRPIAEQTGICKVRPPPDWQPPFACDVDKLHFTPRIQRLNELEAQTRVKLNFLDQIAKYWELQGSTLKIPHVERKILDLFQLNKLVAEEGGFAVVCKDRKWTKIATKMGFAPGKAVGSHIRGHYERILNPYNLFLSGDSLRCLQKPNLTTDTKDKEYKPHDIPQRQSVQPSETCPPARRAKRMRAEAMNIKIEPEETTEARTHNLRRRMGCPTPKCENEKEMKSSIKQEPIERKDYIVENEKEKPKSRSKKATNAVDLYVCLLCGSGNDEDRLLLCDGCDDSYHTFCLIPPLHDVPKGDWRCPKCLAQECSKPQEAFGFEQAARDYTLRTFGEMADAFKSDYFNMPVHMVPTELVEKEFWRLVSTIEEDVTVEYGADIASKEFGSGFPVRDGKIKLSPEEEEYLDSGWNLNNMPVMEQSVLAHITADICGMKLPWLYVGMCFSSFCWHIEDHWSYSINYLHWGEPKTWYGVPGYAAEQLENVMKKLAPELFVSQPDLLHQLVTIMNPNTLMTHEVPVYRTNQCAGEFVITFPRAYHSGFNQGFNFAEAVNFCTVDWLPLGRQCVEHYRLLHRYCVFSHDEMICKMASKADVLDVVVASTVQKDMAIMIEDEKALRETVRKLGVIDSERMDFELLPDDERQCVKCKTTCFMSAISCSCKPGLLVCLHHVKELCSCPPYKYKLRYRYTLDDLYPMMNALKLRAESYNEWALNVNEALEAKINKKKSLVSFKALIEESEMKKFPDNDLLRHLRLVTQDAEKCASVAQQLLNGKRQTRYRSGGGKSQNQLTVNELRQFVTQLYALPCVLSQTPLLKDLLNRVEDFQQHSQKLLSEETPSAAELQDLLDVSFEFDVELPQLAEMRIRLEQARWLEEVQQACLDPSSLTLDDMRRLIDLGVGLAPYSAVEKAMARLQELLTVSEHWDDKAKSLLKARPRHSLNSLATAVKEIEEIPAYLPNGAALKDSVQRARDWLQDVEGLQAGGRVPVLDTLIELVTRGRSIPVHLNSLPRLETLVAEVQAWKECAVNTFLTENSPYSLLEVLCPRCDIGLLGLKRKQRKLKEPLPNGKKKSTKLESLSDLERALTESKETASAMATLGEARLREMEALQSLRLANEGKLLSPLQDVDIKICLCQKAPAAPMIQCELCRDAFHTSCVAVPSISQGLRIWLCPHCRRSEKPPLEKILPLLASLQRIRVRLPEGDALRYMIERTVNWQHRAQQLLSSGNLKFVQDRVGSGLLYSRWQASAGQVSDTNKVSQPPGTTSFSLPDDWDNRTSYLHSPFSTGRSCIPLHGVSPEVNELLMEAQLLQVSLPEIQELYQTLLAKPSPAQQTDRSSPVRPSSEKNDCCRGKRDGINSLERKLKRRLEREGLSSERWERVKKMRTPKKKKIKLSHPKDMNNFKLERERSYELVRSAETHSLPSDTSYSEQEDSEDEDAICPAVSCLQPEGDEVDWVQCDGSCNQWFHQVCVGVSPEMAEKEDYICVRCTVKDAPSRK
Outline: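 KDM5BDeltaAP (200nM final) preincubated 10 min with compound, then 12.5uM H3K4Me3, 25uM a-ketoglutarate, ascorbate, Fe(II), NAD+ and FDH added; 50mM HEPES pH 7.5, 0.01% Tween-20. NADH fluorescence (340/450 nm) change over 30 min, room temperature.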

[4] = qHTS to identify inhibitors of the type 1 interferon - major histocompatibility complex class I in skeletal muscle: primary screen against the NCATS LOPAC collection (AID 1347405);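 also: lytic HiBiT luminescence reporting HLA-B protein level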; also: potency is read from the fitted curve at half-maximal effect
Outline: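 Immortalized human C25cl48 myoblasts with HiBiT knocked into endogenous HLA-B*08:01 were stimulated with 4.0 ng/ml IFN-beta and given compounds in a 7-point, 1:4.3 titration from 46 uM final; after 24 hrs, lytic HiBiT luminescence was read.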

[5] = qHTS to identify inhibitors of the type 1 interferon - major histocompatibility complex class I in skeletal muscle: primary screen against the NCATS Pharmaceutical Collection (AID 1347407);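 also: luminescence of HiBiT knocked into endogenous HLA-B as interferon-induced MHC class I level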; also: potency is read from the fitted curve at half-maximal effect
Outline: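 Immortalized human myoblasts (C25cl48) with HiBiT knocked into endogenous HLA-B*08:01 were stimulated with 4.0 ng/ml IFN-beta and treated with compounds ([…] top 46 uM) for 24 hrs at 37 C. HiBiT lytic luminescence read.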

[6] = qHTS for inhibitors of adenylyl cyclases using a fission yeast platform: a pilot screen against the NCATS LOPAC library (AID 1347410)
Outline: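 S. pombe CHP2027 (AC9-GNAS-PDE4D2) carrying PKA-repressed fbp1-GFP, incubated 18 h at 30C in EMM with LOPAC compounds at up to 57 uM. GFP gain-of-signal read by laser scanning cytometry; DMSO negative control.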

[7] = qHTS to identify inhibitors of the type 1 interferon - major histocompatibility complex class I in skeletal muscle: primary screen against the NCATS Mechanism Interrogation Plate v5.0 (MIPE) Libary (AID 1347411); also: potency is read from the fitted curve at half-maximal effect; nearly all actives have a fitted effect of over 65% in size
Outline: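 Immortalized human C25cl48 myoblasts with HiBit knocked into endogenous HLA-B*08:01 were stimulated with 4.0 ng/ml IFN-beta and exposed to compounds (11-point 1:3 titration, top 46 uM final) for 24 hrs at 37 C; HiBiT lytic luminescence measured.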

[8] = biological target: Protein phosphatase 1D (Homo sapiens) (UniProt O15297); assay: RapidFire Mass Spectrometry qHTS Assay for Modulators of WT P53-Induced Phosphatase 1 (WIP1) (AID 1347424);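 also: amount of dephosphorylated VEPPL-S-QETFS peptide product formed by WIP1; series mostly up to about 63 µM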
Sequence of Protein phosphatase 1D (Homo sapiens) (O15297 whole entry, looked up): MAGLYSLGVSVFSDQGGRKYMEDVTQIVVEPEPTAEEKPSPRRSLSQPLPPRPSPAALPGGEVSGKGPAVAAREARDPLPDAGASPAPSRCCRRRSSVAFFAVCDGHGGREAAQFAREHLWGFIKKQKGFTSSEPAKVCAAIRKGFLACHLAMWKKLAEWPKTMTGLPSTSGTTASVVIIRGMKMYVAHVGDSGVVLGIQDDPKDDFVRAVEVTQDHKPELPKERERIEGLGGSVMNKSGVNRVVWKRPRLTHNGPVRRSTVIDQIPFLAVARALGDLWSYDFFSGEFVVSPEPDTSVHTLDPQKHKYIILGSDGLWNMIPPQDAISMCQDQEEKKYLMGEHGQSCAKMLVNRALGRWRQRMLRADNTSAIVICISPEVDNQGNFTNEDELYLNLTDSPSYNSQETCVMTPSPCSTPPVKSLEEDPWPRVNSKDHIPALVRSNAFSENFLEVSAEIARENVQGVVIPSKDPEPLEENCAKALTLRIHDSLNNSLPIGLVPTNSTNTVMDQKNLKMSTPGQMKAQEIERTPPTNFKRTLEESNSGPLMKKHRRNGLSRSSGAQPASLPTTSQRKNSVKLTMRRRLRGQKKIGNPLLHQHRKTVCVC
Outline: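 10 nM WIP1 preincubated with compounds 1 hr at room temperature in pH 7.5 Tris buffer with 30 mM MgCl2, 1 mM TCEP; 2 uM VEPPL-pS-QETFS phosphopeptide for 5 min, formic acid quench; dephosphorylated product quantified by RapidFire MS against labelled standard.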

[9] = Validation qHTS assay for inhibitors of Activation Induced Cytidine Deaminase (AID): UDG Counterscreen signal (AID 1347427)
Outline: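 Counterscreen read of UDG activity (2 U/mL, 4/3x) in the FRET deamination format with AID (1 uM, 4/3x), DJC20/DJC23 substrates (250 nM, 4x), 4 h at room temperature. NaOH stop, fluorescence at 560 ex/665 em.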

[10] = biological target: Single-stranded DNA cytosine deaminase (Homo sapiens) (UniProt Q9GZX7); assay: Validation qHTS assay for inhibitors of Activation Induced Cytidine Deaminase (AID): AID signal (AID 1347429); also: potency is read from the fitted curve at half-maximal effect
Sequence of Single-stranded DNA cytosine deaminase (Homo sapiens) (Q9GZX7 whole entry, looked up): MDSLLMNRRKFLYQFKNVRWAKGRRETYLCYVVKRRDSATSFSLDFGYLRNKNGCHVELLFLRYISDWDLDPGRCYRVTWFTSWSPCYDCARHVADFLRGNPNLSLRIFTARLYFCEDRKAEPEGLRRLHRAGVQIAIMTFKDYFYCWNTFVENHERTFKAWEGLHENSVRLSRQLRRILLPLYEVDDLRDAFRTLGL
Outline: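 AID and UDG were combined and compounds added at final up to 114 uM, then DJC20/DJC23 FRET substrate was added for 4 hr at room temperature. NaOH was then added for 30 min before fluorescence was read at 540/590 nm.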

[11] = biological target: Protein phosphatase 1D (Homo sapiens) (UniProt O15297); assay: Rhodamine-PBP qHTS Assay for Modulators of WT P53-Induced Phosphatase 1 (WIP1) (AID 1347425)
Outline: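 WIP1 (5 nM final) was preincubated with compound for 1 hour at room temperature. It then dephosphorylated 10 uM VEPPL-pS-QETFS peptide in Tris-HCl pH 7.5 with 30 mM MgCl2. Released Pi was detected by 10 uM Rh-PBP fluorescence (ex 525/em 598 nm) read at 1-min intervals for 11 min, as delta f1 - f0.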

[12] = Confirmatory screen NINDS Rhodamine qHTS for Zika virus inhibitors (AID 1347161); also: nearly all actives have a fitted effect of over 60% in size; also: potency is read from the fitted curve at half-maximal effect
Outline: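 Kinetic fluorescence (Ex 480 nm, Em 540 nm) over 15 min with 1.5 microM Rhodamine110 peptide and 25 nM linked protease.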

[13] = tested on: Zika virus NS2B-NS3 protease (linked construct); assay: 384 well plate NINDS Rhodamine confirmatory qHTS for Zika virus inhibitors (AID 1347164); details: rhodamine-110 peptide substrate fluorescence;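 also: fluorescence from protease cleavage of Ac-LKRR-rhodamine 110 substrate; potency is read from the fitted curve at half-maximal effect; nearly all actives have a fitted effect of over 65% in size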
Outline: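 Linked NS2B-NS3 protease (final 5, 30 or 60 nM) preincubated ~15 minutes with compounds, then 10 microM Ac-LKRR-Rhodamine 110 added. Fluorescence (485/538 nm) read after 25 minutes at room temperature, normalized to no-enzyme and no-inhibitor controls.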

[14] = tested on: Zika virus NS2B-NS3 protease (linked construct); assay: Confirmatory screen NINDS AMC qHTS for Zika virus inhibitors (AID 1347152);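 also: AMC fluorescence gain from cleaved Bz-Nle-KRR-AMC substrate over 15 min; top concentration of the series differs between compounds; nearly all actives have a fitted effect of over 70% in size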
Outline: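 Linked NS2B-NS3 protease, 1 nM, in 10 mM Tris-HCl pH 8.0, 0.01% Tween 20; compounds preincubated 15 min at room temperature. Nle-KRR-AMC 10 microM (Km 18.3 µM); 15-min fluorescence change (340/450 nm) fitted to 4-parameter Hill.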

[15] = tested on: Zika virus NS2B-NS3 protease (unlinked complex); assay: Confirmatory screen GU AMC qHTS for Zika virus inhibitors (AID 1347153); also: nearly all actives have a fitted effect of over 70% in size
Outline: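 Unlinked NS2B-NS3 complex (25 nM) in 10 mM Tris-HCl pH 8.0, 0.01% Tween 20 preincubated 15 min with compound, then 10 microM Bz-Nle-KRR-AMC (Km 18.3 µM). Fluorescence change over 15 min, normalized, Hill-fitted.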

[16] = tested on: Zika virus NS2B-NS3 protease (unlinked complex); assay: Primary screen GU Rhodamine qHTS for Zika virus inhibitors: Unlinked NS2B-NS3 protease assay (AID 1347159); also: nearly all actives have a fitted effect of over 60% in size
Outline: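 Noncovalent NS2B hydrophilic domain/NS3 protease complex (25 nM final) in 10 mM Tris-HCl pH 8.0, 0.01% Tween 20, preincubated 15 min with compounds (up to 114 microM), then 1.5 microM Rhodamine110 substrate. Fluorescence change over 15 min fitted to 4-parameter Hill.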

[17] = tested on: Zika virus NS2B-NS3 protease (linked construct); assay: Primary screen NINDS Rhodamine qHTS for Zika virus inhibitors (AID 1347160); details: outcome: dose series up to 57.1 µM; also: nearly all actives have a fitted effect of over 55% in size
Outline: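 Purified NS2B-NS3 protease with the NS2B hydrophilic domain joined by a flexible linker (25 nM) in 10 mM Tris-HCl pH 8.0, 0.01% Tween 20, preincubated 15 min at RT with compound; Rhodamine110 peptide substrate 1.5 µM; fluorescence change over 15 min; 4-parameter Hill fit.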

[18] = Vero cells viability qHTS for Zika virus inhibitors (AID 1347167)
Outline: (§1)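 Cells seeded at 2.5 x 10^5 cells/mL in DMEM with 4% FBS and attached overnight at 37 degrees C, then exposed to compound for 24 to 48 hours. Viability read as ATP content by CellTiter Glo luminescence.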

[19] = HepG2 cells viability qHTS for Zika virus inhibitors (AID 1347168)
Outline: as §1

SMILES | Potency [1] | outcome [2] | Potency [3] | Potency [4] | Potency [5] | outcome [6] | Potency [7] | Potency [8] | outcome [9] | Potency [10] | outcome [11] | Potency [12] | Potency [13] | outcome [14] | outcome [15] | outcome [16] | outcome [17] | outcome [18] | outcome [19]
CC(=O)[C@]1(O)Cc2c(O)c3c(c(O)c2[C@@H](O[C@H]2C[C@H](N)[C@H](O)[C@H](C)O2)C1)C(=O)c1ccccc1C3=O | inactive | inactive | inactive | 1 µM (active) | 5.28 µM (active) | inactive | 2.08 µM (active) | inactive | inactive | 2 µM (active) |  |  |  |  |  |  |  |  | 
CN(C)CC/C=C1\c2ccccc2COc2ccccc21 | inactive | inactive | inactive | inactive | inactive | inactive |  | inactive | inactive | inactive | inactive |  |  |  |  |  |  |  | 
C(=C\c1ccccc1)/CN1CCN(C(c2ccccc2)c2ccccc2)CC1 | inactive | inactive | inactive | inactive | inactive | inactive |  | inactive | inactive | inactive | inactive |  |  |  |  |  |  |  | 
CNCCCN1c2ccccc2CCc2ccccc21 | inactive | inactive | inactive | inactive | inactive | inactive |  | inactive | inactive | inactive | inactive |  |  |  |  |  |  |  | 
CCn1ccnc1CC1COc2ccccc2O1 (stereo not given) | inactive | inactive | inactive | inactive | inactive | inactive |  | inactive | inactive | inactive | inactive |  |  |  |  |  |  |  | 
CN(C)[C@@H]1C(=O)C(C(N)=O)=C(O)[C@@]2(O)C(=O)C3=C(O)c4c(O)ccc(Cl)c4[C@@H](O)[C@H]3C[C@@H]12 | inactive | inactive |  | inactive | inactive | inactive |  | inactive | inactive | inactive |  | 12.4 µM (active) | 25.1 µM (active) |  |  |  |  |  | 
CC(C)[N+](C)(CCOC(=O)C1c2ccccc2Oc2ccccc21)C(C)C | inactive | inactive | inactive | inactive | inactive | inactive |  | inactive | inactive | inactive | inactive |  |  |  |  |  |  |  | 
CCC(=O)c1ccc2c(c1)N(CCCN(C)C)c1ccccc1S2 | inactive | inactive | inactive | inactive | inactive | inactive |  | inactive | inactive | inactive | inactive |  |  |  |  |  |  |  | 
COCCc1ccc(OCC(O)CNC(C)C)cc1 (stereo not given) | inactive | inactive | inactive | inactive | inactive | inactive |  | inactive | inactive | inactive | inactive |  |  |  |  |  |  |  | 
COC(=O)[C@H]1[C@H]2C[C@@H]3c4[nH]c5cc(OC)ccc5c4CCN3C[C@H]2C[C@@H](OC(=O)c2cc(OC)c(OC)c(OC)c2)[C@@H]1OC | 15 µM (active) | inactive |  |  | inactive | inactive |  | inactive | inactive | inactive | inactive | inactive |  | inactive | inactive | inactive | inactive | inactive | inactive
CC(=O)[C@@]1(O)CC[C@H]2[C@@H]3CCC4=CC(=O)CC[C@]4(C)[C@H]3CC[C@@]21C | inactive | inactive | inactive | inactive | inactive | inactive |  | inactive | inactive | inactive | inactive |  |  |  |  |  |  |  | 
